Test results published in PubChem BioAssay.
Calls of active or inactive are those of the source.

Tests used:
[1] = binders of probe aFSTL3 on microarray, primary screen, stem cell growth factor project, biochemical, small-molecule microarray, fluorescence 635/667 (AID 1064); settings: higher = more signal;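 note: measures binding of the biotinylated anti-FSTL3 antibody to printed compounds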
[2] = binders from COS7 lysate, DM2A8 probe, primary screen, torsin A project, cell lysate, small-molecule microarray, fluorescence 635/667 (AID 1065); settings: higher = more signal, COS7 lysate expressing mutant human TOR1A
[3] = binders of probe aFGF2 on microarray, primary screen, stem cell growth factor project, biochemical, small-molecule microarray, fluorescence 635/667 (AID 1067); settings: higher = more signal;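 note: measures binding of biotinylated aFGF2 protein to printed compounds on slides; z-score merges feature fluorescence and signal-to-noise across triplicate slides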
[4] = binders of probe aFGF10 on microarray, primary screen, stem cell growth factor project, biochemical, small-molecule microarray, fluorescence 635/667 (AID 1071); settings: higher = more signal;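 note: score merges 667 nm spot intensity and signal to noise from triplicate slides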
[5] = target: Neurogenic locus notch homolog protein 2 (Homo sapiens) (UniProt Q04721); experiment: Notch2 binders on small-molecule microarrays, primary screen, biochemical, small-molecule microarray, 635 nm fluorescence, stem cell growth factors (AID 1073); settings: Notch2 binding, higher = more signal
[6] = target: Pro-neuregulin-1, membrane-bound isoform (Homo sapiens) (UniProt Q02297); experiment: NRG1 binders on small-molecule microarrays, primary screen, psychiatric disease protein project, biochemical, small-molecule microarray, fluorescence 635/667 (AID 1075); settings: NRG1 binding, 635 nm fluorescence, higher = more signal;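 note: score combines 667 nm spot fluorescence with signal to noise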
[7] = test system: Neuregulin-1 EGF-like domain; experiment: binders of neuregulin-1 EGF-like domain, primary screen, biochemical, small-molecule microarray, 635 nm fluorescence (AID 1081); settings: small-molecule microarray binding, higher = more signal;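 note: binding of the protein to compounds printed on small-molecule microarray slides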
[8] = FRG1 promoter luciferase signal modulators, primary screen, FRG1 inhibition for FSHD, cell-based, C2C12 myotubes, firefly/Renilla luciferase, luminescence (AID 1084); settings: higher = more signal, called active from +8 up or from −8 down
[9] = binders of probe aFST on microarray, primary screen, stem cell growth factor project, biochemical, small-molecule microarray, fluorescence 635/667 (AID 1086); settings: higher = more signal;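 note: score merges 667 nm fluorescence with signal-to-noise of each printed compound spot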
[10] = binders of probe aHhip on microarray, primary screen, stem cell growth factor project, biochemical, small-molecule microarray, fluorescence 635/667 (AID 1087); settings: higher = more signal;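 note: score merges spot fluorescence at 667nm with spot signal to noise ratio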
[11] = test system: PRMT1 (protein arginine N-methyltransferase 1); experiment: PRMT1 binders on small-molecule microarrays, primary screen, biochemical, small-molecule microarray, 635 nm fluorescence (AID 1088); settings: small-molecule microarray binding, higher = more signal;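 note: binding of Prmt1 protein to compounds spotted on small-molecule microarray slides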
[12] = yeast growth modulation, basal conditions, primary screen, YJM789 clinical isolate, OD600, 24 h (AID 1089);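 note: growth of clinical yeast isolate S. cerevisiae YJM 789 seeded 1000 cells per well; test concentration not given here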; settings: S. cerevisiae YJM789 growth, higher = more signal, called active from +8 up or from −8 down
[13] = fission yeast growth modulation, primary screen, strain 972, OD600, 24 h, no modulator (AID 1090);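 note: basal condition with compound alone and no growth modifier present; test concentration not given here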; settings: S. pombe 972 growth, higher = more signal, called active from +8 up or from −8 down
[14] = S. cerevisiae growth modulation with rapamycin, primary screen, strain BY4716, OD600, 96 h (AID 1091); settings: higher = more signal, called active from +8 up or from −8 down; note: test concentration not given here
[15] = target: Torsin-1A-interacting protein 2 (Homo sapiens) (UniProt Q8NFQ8); experiment: LULL1 binders on small-molecule microarray, primary screen, cell lysate, human LULL1 lysate, 635/667 nm fluorescence (AID 1092); settings: hLULL1 lysate binding, 635 nm fluorescence, higher = more signal;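 note: probe is lysate of COS7 cells overexpressing human LULL1; score merges per-feature 667 nm fluorescence with signal-to-noise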
[16] = E. coli growth modulation, two-sided OD650, primary screen, E. coli filamentation project, strain DRC41, 24 h (AID 1093); settings: OD650, 24 h, higher = more signal, called active from +8 up or from −8 down;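 note: MC1000 strain lacking acrAB efflux and sulA so SOS filamentation is blocked; test concentration not given here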
[17] = small-molecule microarray binders of probe aLefty2, primary screen, biochemical, biotinylated probe, 635/667 nm fluorescence (AID 1094); settings: higher = more signal;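 note: score merges spot fluorescence near 667 nm with spot signal-to-noise ratio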
[18] = test system: Noggin (protein binding on small-molecule microarray); experiment: Noggin binders on small-molecule microarray, primary screen, biochemical, 635/667 nm fluorescence (AID 1095); settings: 635 nm fluorescence, higher = more signal;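 note: score merges 667 nm feature fluorescence with signal to noise over triplicate slides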
[19] = target: Neurogenic locus notch homolog protein 3 (Homo sapiens) (UniProt Q9UM47); experiment: NOTCH3 binders on small-molecule microarray, primary screen, biochemical, 635/667 nm fluorescence (AID 1096); settings: NOTCH3 binding, 635 nm fluorescence, higher = more signal
[20] = small-molecule microarray binders of probe aEGFR, primary screen, biochemical, biotinylated probe, 635/667 nm fluorescence (AID 1097); settings: higher = more signal;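 note: probe is a biotinylated anti-EGFR antibody binding compounds printed on slides; score combines fluorescence near 667 nm and signal to noise of each spot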

Sequence of Neurogenic locus notch homolog protein 3 (Homo sapiens) (Q9UM47 whole entry, looked up): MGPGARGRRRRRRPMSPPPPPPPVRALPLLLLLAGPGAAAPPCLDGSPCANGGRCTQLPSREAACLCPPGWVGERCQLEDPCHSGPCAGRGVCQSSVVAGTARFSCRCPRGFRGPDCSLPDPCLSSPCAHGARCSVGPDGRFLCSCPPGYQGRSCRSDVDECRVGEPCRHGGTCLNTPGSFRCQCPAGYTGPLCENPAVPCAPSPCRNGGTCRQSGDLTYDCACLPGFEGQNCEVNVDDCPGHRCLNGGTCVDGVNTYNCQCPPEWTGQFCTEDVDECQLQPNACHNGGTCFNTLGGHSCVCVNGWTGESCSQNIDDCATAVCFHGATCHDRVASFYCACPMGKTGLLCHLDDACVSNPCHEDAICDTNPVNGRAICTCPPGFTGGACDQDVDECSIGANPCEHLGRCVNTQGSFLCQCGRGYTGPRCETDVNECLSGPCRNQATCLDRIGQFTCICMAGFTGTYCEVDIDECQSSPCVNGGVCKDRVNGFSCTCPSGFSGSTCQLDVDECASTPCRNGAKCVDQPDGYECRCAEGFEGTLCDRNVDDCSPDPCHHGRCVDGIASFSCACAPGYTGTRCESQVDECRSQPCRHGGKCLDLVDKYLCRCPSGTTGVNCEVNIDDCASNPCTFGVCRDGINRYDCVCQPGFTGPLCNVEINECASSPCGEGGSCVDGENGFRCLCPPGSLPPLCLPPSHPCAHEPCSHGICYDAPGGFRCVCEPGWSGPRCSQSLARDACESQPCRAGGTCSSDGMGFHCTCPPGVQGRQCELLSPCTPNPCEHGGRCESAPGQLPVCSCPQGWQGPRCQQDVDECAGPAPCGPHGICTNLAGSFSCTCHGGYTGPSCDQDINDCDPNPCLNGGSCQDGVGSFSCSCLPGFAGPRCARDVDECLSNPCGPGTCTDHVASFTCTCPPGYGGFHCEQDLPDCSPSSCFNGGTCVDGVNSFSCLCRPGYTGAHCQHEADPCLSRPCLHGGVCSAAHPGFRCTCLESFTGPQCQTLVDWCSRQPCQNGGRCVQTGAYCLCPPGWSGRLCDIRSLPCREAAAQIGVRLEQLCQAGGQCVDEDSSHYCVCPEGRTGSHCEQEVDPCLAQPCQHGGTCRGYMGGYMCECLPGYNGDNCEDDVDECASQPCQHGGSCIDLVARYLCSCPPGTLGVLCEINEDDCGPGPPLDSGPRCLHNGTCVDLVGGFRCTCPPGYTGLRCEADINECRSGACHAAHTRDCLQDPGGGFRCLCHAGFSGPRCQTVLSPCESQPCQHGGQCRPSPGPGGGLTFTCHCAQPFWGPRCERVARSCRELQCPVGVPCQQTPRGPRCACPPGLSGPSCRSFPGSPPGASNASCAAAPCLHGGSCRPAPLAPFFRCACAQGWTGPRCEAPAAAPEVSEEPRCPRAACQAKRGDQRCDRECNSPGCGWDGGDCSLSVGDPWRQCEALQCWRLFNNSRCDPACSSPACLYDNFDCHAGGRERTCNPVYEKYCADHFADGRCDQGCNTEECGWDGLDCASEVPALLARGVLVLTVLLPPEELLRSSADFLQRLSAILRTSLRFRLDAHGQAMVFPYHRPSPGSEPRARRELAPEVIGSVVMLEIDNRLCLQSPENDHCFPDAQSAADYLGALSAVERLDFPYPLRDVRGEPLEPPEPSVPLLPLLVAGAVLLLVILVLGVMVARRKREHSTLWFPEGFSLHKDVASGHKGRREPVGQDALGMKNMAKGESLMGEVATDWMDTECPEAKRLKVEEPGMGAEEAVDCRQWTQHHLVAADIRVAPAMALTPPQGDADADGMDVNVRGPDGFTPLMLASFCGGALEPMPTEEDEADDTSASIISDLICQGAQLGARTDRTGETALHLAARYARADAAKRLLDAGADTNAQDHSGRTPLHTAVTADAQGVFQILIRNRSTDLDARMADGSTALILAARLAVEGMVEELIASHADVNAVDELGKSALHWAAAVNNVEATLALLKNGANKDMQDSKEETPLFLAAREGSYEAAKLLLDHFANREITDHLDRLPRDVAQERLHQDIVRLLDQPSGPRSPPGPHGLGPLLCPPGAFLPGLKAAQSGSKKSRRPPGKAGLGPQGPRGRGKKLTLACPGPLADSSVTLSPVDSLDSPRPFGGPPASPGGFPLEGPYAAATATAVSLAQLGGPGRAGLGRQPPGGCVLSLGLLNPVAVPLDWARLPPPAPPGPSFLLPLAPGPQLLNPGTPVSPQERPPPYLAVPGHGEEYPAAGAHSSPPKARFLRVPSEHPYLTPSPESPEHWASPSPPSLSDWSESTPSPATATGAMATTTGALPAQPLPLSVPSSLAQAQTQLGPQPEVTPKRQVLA
Sequence of Pro-neuregulin-1, membrane-bound isoform (Homo sapiens) (Q02297 whole entry, looked up, the tested form may be a part, canonical isoform): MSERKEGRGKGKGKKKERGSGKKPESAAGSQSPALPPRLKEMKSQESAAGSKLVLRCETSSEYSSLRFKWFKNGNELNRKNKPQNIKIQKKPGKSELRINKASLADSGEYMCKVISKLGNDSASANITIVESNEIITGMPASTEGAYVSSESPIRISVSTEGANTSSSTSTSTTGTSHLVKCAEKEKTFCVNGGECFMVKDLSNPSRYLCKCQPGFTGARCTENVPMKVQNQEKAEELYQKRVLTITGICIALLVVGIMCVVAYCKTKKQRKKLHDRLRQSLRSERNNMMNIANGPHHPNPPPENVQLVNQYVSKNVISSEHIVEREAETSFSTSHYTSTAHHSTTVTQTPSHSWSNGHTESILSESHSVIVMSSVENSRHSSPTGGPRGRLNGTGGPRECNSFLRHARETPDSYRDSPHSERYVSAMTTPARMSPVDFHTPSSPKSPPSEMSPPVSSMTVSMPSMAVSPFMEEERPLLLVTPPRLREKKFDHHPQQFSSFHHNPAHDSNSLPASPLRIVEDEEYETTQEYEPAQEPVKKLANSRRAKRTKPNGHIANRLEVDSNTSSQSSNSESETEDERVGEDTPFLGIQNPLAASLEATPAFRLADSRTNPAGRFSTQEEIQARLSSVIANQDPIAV
Sequence of Torsin-1A-interacting protein 2 (Homo sapiens) (Q8NFQ8 whole entry, looked up): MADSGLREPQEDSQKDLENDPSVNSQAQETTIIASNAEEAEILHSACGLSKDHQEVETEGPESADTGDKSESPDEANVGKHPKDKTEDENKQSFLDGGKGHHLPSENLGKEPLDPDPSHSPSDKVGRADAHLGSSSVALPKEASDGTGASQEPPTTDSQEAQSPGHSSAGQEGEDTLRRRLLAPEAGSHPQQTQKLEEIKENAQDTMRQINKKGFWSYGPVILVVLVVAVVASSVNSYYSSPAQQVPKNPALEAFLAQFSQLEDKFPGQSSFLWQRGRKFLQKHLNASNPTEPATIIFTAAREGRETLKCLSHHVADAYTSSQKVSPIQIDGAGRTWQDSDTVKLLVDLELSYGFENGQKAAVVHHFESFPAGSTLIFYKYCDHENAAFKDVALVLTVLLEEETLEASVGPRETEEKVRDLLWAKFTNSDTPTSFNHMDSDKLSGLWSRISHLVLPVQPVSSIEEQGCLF

Row | SMILES | composite z-score [1] | composite z-score [2] | composite z-score [3] | composite z-score [4] | composite z-score [5] | composite z-score [6] | composite z-score [7] | z-score [8] | composite z-score [9] | composite z-score [10] | composite z-score [11] | z-score [12] | z-score [13] | z-score [14] | composite z-score [15] | z-score [16] | composite z-score [17] | composite z-score [18] | composite z-score [19] | composite z-score [20]
1 | Cc1ccccc1C(O)C1C=CC2C(=O)N(c3ccccc3)C(=O)C2N1Nc1ccc([N+](=O)[O-])cc1 (stereo not given) | -0.0848 | 0.804 | -0.0271 | 0.681 | 1.07 | 1.87 | 1.27 | -1.24 (inactive) | 0.886 | -0.189 | 1.45 | -0.715 (inactive) | 0.796 (inactive) | 2.67 (inactive) | 3.39 | 0.13 (inactive) | 0.0839 | 0.327 | 1.05 | 0.156
2 | [N-]=[N+]=NCc1ccccc1[C@@H]1OC(c2ccc(OCCCO)cc2)=N[C@]1(Cc1ccccc1N=[N+]=[N-])C(=O)NCCN1CCOCC1 | -0.0579 | 0.909 | 0.088 | 0.828 | 1.56 | 1.19 | 1.25 | 0.982 (inactive) | 1.11 | -0.213 | 1.55 | -0.563 (inactive) | -4.92 (inactive) | -0.889 (inactive) | 3.26 | 0.118 (inactive) | 0.0814 | 1.6 | 1.05 | 0.0809
3 | CN(C)CCCC[C@@H]1NC(=O)[C@@H]2C[C@H](C(=O)O)[C@H](c3cccc(OCCO)c3)N2C1=O | 0.119 | -0.326 | -0.186 | -0.392 | -0.561 | -0.579 | -0.106 | 1.3 (inactive) | -0.124 | -0.175 | 0.212 | 0.15 (inactive) | -0.595 (inactive) | -0.273 (inactive) | 1.31 | 0.802 (inactive) | -0.036 | -0.0355 | -0.0905 | -0.203
4 | CC(C)C(=C=CC[C@@H](O)c1cccc(OCCO)c1)C[C@@H](O)COCc1ccccc1 | -0.0972 | -0.254 | -0.0835 | 0.45 | -0.554 | -0.0802 | -0.547 | -2.12 (inactive) | 0.182 | -0.188 | 0.566 | -0.978 (inactive) | -1.55 (inactive) | -0.845 (inactive) | 0.493 | 1.61 (inactive) | -0.133 | 0.573 | 0.541 | -0.203
5 | COc1ccc(C#Cc2ccc3c(c2)[C@]2(C(=O)N3)[C@H](C(=O)Nc3nc4ccccc4s3)[C@H]3C(=O)O[C@H](c4ccccc4)[C@H](c4ccccc4)N3[C@@H]2c2ccccc2OCCO)cc1 | -0.0541 | 0.125 | -0.024 | 0.313 | 0.98 | 0.907 | 0.919 | 0.716 (inactive) | 0.723 | 0.176 | 1.36 | 2.56 (inactive) | 1.53 (inactive) | 1.59 (inactive) | 3.08 | 2.62 (inactive) | -0.0949 | 0.486 | 1.13 | -0.106
